A selection: hits, their analogues and other compounds. The true share with any hit is near 1.7%.
GLP1R cytotox = qHTS of GLP-1 Receptor Inverse Agonists: Cytotox Screen; HEK293 cAMP-luciferase reporter cells, luminescence, 24 h; Potency, µM (highest dose often 38.3 µM), inactives show at the top dose activity change, negative = inhibition, hits mostly inhibitors; 410,000 tested, 0.13% active; AID 624418, 2012;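 also: loss of luciferase light is scored as toxicity; % is scaled to controls: 0 for no effect and ±100 for the full control effect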
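Step one: seed cells (200 cells/uL, DMEM with 10% Nu serum, 1% pen-strep). Step two: 12-hour incubation at 37 deg C. Step three: pin 23 nL compound, incubate 24 hr. Step four: add luciferase reagent, read luminescence 12 min later.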
GLP1R ag = qHTS of GLP-1 Receptor Agonists; 380,000 tested, 0.007% active; AID 624172, 2012; Glucagon-like peptide 1 receptor (Homo sapiens), P43220; Potency, µM (series often up to 45.6 µM), for inactives: at the highest dose activation, actives largely listed as activators; HEK293 GLP-1R CRE-luciferase, luminescence, 4-6 h; cells express a hypersensitive GLP-1R form; also: % of control where 0% means no effect
Target sequence (P43220 whole entry, looked up): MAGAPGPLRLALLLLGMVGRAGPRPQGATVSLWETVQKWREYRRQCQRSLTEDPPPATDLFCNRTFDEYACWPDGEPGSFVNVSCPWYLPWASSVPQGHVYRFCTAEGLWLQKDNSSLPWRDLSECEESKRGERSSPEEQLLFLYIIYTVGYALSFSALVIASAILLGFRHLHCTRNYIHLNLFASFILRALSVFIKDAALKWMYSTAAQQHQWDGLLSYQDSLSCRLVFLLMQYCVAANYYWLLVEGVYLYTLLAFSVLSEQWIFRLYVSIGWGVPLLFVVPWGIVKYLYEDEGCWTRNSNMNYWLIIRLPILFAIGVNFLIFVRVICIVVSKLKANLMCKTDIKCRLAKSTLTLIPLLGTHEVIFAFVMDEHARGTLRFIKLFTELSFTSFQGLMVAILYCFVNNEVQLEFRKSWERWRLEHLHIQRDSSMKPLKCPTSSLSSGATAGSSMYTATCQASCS
GLP1R inv ag = qHTS of GLP-1 Receptor Inverse Agonists (Inhibition Mode). Glucagon-like peptide 1 receptor (Homo sapiens), P43220. HEK293 GLP-1R CRE-luciferase, luminescence, 24 h; GLP-1R form is constitutively active. Potency, µM (top dose mostly 38.3 µM), inactives show at the top dose activity change, negative = inhibition, hits mostly inhibitors. 410,000 tested, 1.6% active; also: % is scaled to controls: 0 for no effect and ±100 for the full control effect; nearly all actives have a fitted effect of over 55% in size
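Seeding at 200 cells/uL, 12 h culture, 24 hr compound treatment, then luciferase reagent and a luminescence read; cells are HEK293 stably expressing a constitutively active GLP-1R plus cAMP-responsive luciferase.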
PTHR1 agonist = qHTS for PTHR1 Agonists: Primary Screen | HEK293 GP2 PTHR1 cells, GloSensor cAMP luminescence, 1 h | Potency, µM (titrated, usually from 115 µM), inactives show top-dose activation, usual class: activators | Parathyroid hormone/parathyroid hormone-related peptide receptor (Homo sapiens), Q03431 | 410,000 tested, 0.075% active; also: nearly all actives have a fitted effect of over 55% in size
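HEK-293-derived GP2 cells expressing PTHR1 and a GloSensor cAMP reporter, 3,000/well, plated overnight, given luciferin plus IBMX (each 0.5 mM as added) for 1 h at 37 °C, then compound for 1 h at 37 °C. Luminescence was read after 15 min at room temperature.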
The depositor's hits bear a star; i = inactive; ? = inconclusive; · = no result given; [ ] = dose if it differs, or a comment. Calls follow the shape of the dose curve; as a rule, active = well fitted curve in the direction sought with a large enough effect; inconclusive = small, poorly fitted or top-dose-only effect, or another doubt; inactive = no such curve, though single readings can be large; an effect the other way counts as inactive or inconclusive. Potency is read from the fitted curve at half-maximal effect.

SMILES	GLP1R cytotox	GLP1R ag	GLP1R inv ag	PTHR1 agonist
Cc1ccc(C(=O)Nc2cccc3[nH]c(C(F)(F)F)nc23)cc1	?	-1%	8.9µM*	-33%
CN1C(CC(O)c2ccccc2)CCCC1CC(O)c1ccccc1 (configuration not stated)	-3%	?	-9%	-9%
CC(=O)[C@@]1(O)CC[C@@H]2[C@@H]3CCC4=CC(=O)CC[C@]4(C)[C@]3(F)[C@@H](O)C[C@@]21C	·	-6%	·	·
Cc1ccc(C(=O)CC(=O)c2cccc(F)c2)c(O)c1	26%	0%	?	-4%[57.5 µM]
COC(=O)C1=C(c2ccc(OCc3ccccc3)cc2)C[C@@H]2CC[C@H]1N2C(=O)NCc1ccc(OC)c(OC)c1	5%	20%	0%	-57%
O=C(Nc1ccc(Oc2ccccc2)cc1)c1ccc(F)c(S(=O)(=O)N2CCN(c3cccc(Cl)c3)CC2)c1	-1%	·	?	-30%
CN1CCN(c2ccc(NC(=S)NC(=O)/C=C/c3ccco3)cc2)CC1	?	11%	155%	i
CCC(=O)c1cn(Cc2ccccc2C#N)c2ccccc12	-15%	6%	10µM*	-14%
COc1ccc(OC)c(C(Nc2ccccc2)P(=O)(OC(C)C)OC(C)C)c1 (configuration not stated)	-23%	-4%	?	-24%
O=c1[nH]c(=S)[nH]c(O)c1N=Nc1ccc2c(c1)OCO2	10µM*	-3%	6%	-3%
O=C(C[C@@H]1CC[C@@H]2[C@H](COC[C@H](O)CN2Cc2cccc(C(F)(F)F)c2)O1)NCc1ccc(Cl)cc1	-26%	·	10µM*	-53%
Cn1c(NN=O)nc2ccccc21	?	13%	4.5µM*	-6%
COc1cc(/C=C2\SC(=S)N(Nc3ncc(C(F)(F)F)cc3Cl)C2=O)ccc1O	?	4%	10µM*	-30%
O=C(NC(c1ccc(-c2ccccc2)cc1)c1cnccn1)C1CCN(Cc2ccc(Oc3ccccc3)cc2)CC1 (configuration not stated)	?	1%	4µM*	11%
Cc1ccccc1-n1c(/C=C/c2ccc(O)cc2)nc2ccccc2c1=O	84%	·	11µM*	-39%
CN1CCN(Cc2nc3ccccc3n2C)CC1	-15%	-7%	-12%	i
C[C@@H]1CN([C@H](C)CO)C(=O)c2c(c3ccccc3n2C)-c2ccccc2CO[C@@H]1CN(C)Cc1ccc(O)cc1	?	-8%	?	-16%
Cc1cccc(/C=C(\c2nc3ccccc3[nH]2)S(=O)(=O)c2ccccc2)c1	8.9µM*	0%	5µM*	-35%
CCOC(=O)C1CCCN(Cc2ccc(-c3ccccc3)cc2)C1 (configuration not stated)	4%	-4%	?	-23%
COC(=O)C1=C(c2ccc(OC(F)(F)F)cc2)C[C@@H]2CC[C@H]1N2C(=O)NCC1CC1	-19%	6%	10µM*	-42%
Cc1ccc([C@H]2N[C@]3(CCCN(Cc4ccc(C(F)(F)F)cc4)C3=O)[C@H]3C(=O)N(Cc4ccccc4)C(=O)[C@@H]23)cc1	-2%	-2%	?	-19%
CCCCC(=O)NC(=S)Nc1nnn(CCC)n1	?	3%	11µM*	i
COC(=O)C1=C(c2ccccc2OCc2ccccc2)C[C@@H]2CC[C@H]1N2C(=O)NCc1ccccc1	2%	-3%	?	-17%
Clc1ccc(-c2cn3nc4c(nc3n2)CCCC4)cc1	i	-19%	6.3µM*	-16%
COc1ccc(S(=O)(=O)N(CC(=O)NCc2ccccc2OC)c2ccc(C)cc2)cc1	-20%	·	3.2µM*	i
SMILES	GLP1R cytotox	GLP1R ag	GLP1R inv ag	PTHR1 agonist
O=C(Nc1ccc(Cl)c(C(F)(F)F)c1)NC1CC2CCCC(C1)N2C1CC1 (configuration not stated)	?	-10%	3.2µM*	i
COc1ccc(OCC(=O)Nc2ccc(OC)c(S(=O)(=O)N3CCCCC3)c2)cc1	?	5%	?	-42%
CCn1ccnc1CN1CCCC(C(=O)c2cc(Cl)ccc2OC)C1 (configuration not stated)	?	6%	10µM*	-85%
CCCCNc1ccc2c3c(cccc13)C(=O)N(CCCC)C2=O	411%	9%	7.1µM*	-55%
CC1CCN(CCc2nc3cc(NC(=O)COc4ccc([N+](=O)[O-])cc4)ccc3n2C)CC1	?	6%	-19%	-21%
Cn1cc(SCC(=O)Nc2nc3ccccc3s2)c2ccccc21	?	-14%	10µM*	-9%[57.5 µM]
CCN(CC)CCNC(=O)c1nn(-c2ccc(Cl)cc2)c2c1CCc1cc(OC)ccc1-2	?	-1%	4.5µM*	i
COc1ccccc1Cc1c(-c2ccc(C)cc2)nc2cc(C)c(Br)c(C)n12	6%	-1%	?	-12%
Cc1ccc(-n2c(/C=C/c3ccc(Br)s3)nc3ccccc3c2=O)cc1C	-3%	·	11µM*	i
C[n+]1c(-c2ccccc2)c2cc(N)ccc2c2ccc(N)cc21	?	-3%	1.8µM*	-3%
Cc1cccc(-n2c(/C=C/c3c(C)[nH]c4ccccc34)nc3ccccc3c2=O)c1	1%	·	18%	i
O=C(CCC(=O)N1C[C@H]2C[C@@H](C1)c1cccc(=O)n1C2)NCc1cccc(C(F)(F)F)c1	0%	-4%	-20%	-5%
Cc1ccc(-n2ncc(C(=O)NCCN3CCC(Cc4ccccc4)CC3)c2C2CCN(C(=O)OC(C)(C)C)CC2)cc1	?	·	10µM*	-42%
COC(=O)C1=C(c2ccc(Cl)c(C(F)(F)F)c2)C[C@@H]2CC[C@H]1N2C(=O)N1CCCC1	2%	13%	?	-17%
O=C(NN1C(=O)/C(=C/c2ccc(O)c(O)c2)SC1=S)c1ccccc1	?	12%	?	-16%
CC(N)C(=O)c1ccccc1 (configuration not stated)	·	11%[110 µM]	·	·
O=C(NCCSc1c(-c2ccccc2)[nH]c2ccccc12)c1ccc(S(=O)(=O)N2CCOCC2)cc1	1%	·	?	-4%
CN(C)CCCNC(=S)Nc1ccc(-c2ccccc2)cc1	?	0%	11µM*	-3%
Cc1ccc(C)c(NC(=O)Cn2nc(C)c3nn(-c4ccc(Cl)cc4)c(C)c3c2=O)c1	6%	·	1%	-71%
C/C(CC(=O)Nc1ccc(Cl)c(C(F)(F)F)c1)=N\NC(N)=S	?	2%	10µM*	i

Screening results: PubChem BioAssay, National Center for Advancing Translational Sciences (NCATS)
